Targets with a hit are over-represented here; the source holds about 8,800 in all. About 0.5% of all pairs of compound and target were hits. Values without a mark were called inactive.
Tests used:
Experiment in all cases: log2 fold change, soluble protein after heating vs DMSO (PISA); higher = thermal stabilisation; K562 lysate, 10 uM; active = over 0.2 and 3.5 SD of the protein, either way, in both replicates (recomputed)
vemurafenib = compound: CCCS(=O)(=O)Nc1ccc(F)c(C(=O)c2c[nH]c3ncc(-c4ccc(Cl)cc4)cc23)c1F [vemurafenib]
Summary of the method: (§1)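 To prepare the extract, K562 pellets were dounce-homogenised in PBS pH 7.4 with 1 mM MgCl2, giving crude material at 1 mg/mL protein. This was treated with 10 μM compound for 30 min, then heated in aliquots for 3 min over 48°C-58°C before pooling and addition of NP-40 to 0.5% at 4°C. Centrifugation at 21,000xg for 90 min left soluble protein in the supernatant, which TMTpro 16plex LC-MS/MS quantified with equalised channel sums. Results are log-two fold changes in thermal stability compared with solvent controls, from duplicates.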

[1] = compound: CCCS(=O)(=O)Nc1ccc(F)c(C(=O)c2c[nH]c3ncc(Cl)cc23)c1F
Summary of the method: as §1

barasertib = compound: CCN(CCCOc1ccc2c(Nc3cc(CC(=O)Nc4cccc(F)c4)[nH]n3)ncnc2c1)CCOP(=O)(O)O [barasertib]
Summary of the method: as §1

[2] = compound: CC[C@@H]1C(=O)N(C)c2cnc(Nc3ccc(C(=O)NC4CCN(C)CC4)cc3OC)nc2N1C1CCCC1
Summary of the method: as §1

volasertib = compound: CC[C@@H]1C(=O)N(C)c2cnc(Nc3ccc(C(=O)N[C@H]4CC[C@H](N5CCN(CC6CC6)CC5)CC4)cc3OC)nc2N1C(C)C [volasertib]
Summary of the method: as §1

[3] = compound: CCn1c(C(=O)N(C2CC2)C2CC2)cc2c3c(ncn3C)c(Nc3cc(C)n(C)n3)nc21
Summary of the method: as §1

[4] = compound: CCn1cc(-c2ccnc3[nH]c(-c4cccc(CN(C)C)c4)cc23)c(-c2ccc(NC(=O)N(C)C)cc2)n1
Summary of the method: as §1

[5] = compound: CN1CCC(CNc2ccc3ncc(-c4cccc(OC(F)(F)F)c4)n3n2)CC1
Summary of the method: as §1

saracatinib = compound: CN1CCN(CCOc2cc(OC3CCOCC3)c3c(Nc4c(Cl)ccc5c4OCO5)ncnc3c2)CC1 [saracatinib]
Summary of the method: as §1

sotrastaurin = compound: CN1CCN(c2nc(C3=C(c4c[nH]c5ccccc45)C(=O)NC3=O)c3ccccc3n2)CC1 [sotrastaurin]
Summary of the method: as §1

UniProt Q8WXC6, sequence (Q8WXC6 whole entry, looked up): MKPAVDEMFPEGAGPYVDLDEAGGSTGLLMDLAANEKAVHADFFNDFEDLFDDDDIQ
UniProt Q99715, sequence (Q99715 whole entry, looked up): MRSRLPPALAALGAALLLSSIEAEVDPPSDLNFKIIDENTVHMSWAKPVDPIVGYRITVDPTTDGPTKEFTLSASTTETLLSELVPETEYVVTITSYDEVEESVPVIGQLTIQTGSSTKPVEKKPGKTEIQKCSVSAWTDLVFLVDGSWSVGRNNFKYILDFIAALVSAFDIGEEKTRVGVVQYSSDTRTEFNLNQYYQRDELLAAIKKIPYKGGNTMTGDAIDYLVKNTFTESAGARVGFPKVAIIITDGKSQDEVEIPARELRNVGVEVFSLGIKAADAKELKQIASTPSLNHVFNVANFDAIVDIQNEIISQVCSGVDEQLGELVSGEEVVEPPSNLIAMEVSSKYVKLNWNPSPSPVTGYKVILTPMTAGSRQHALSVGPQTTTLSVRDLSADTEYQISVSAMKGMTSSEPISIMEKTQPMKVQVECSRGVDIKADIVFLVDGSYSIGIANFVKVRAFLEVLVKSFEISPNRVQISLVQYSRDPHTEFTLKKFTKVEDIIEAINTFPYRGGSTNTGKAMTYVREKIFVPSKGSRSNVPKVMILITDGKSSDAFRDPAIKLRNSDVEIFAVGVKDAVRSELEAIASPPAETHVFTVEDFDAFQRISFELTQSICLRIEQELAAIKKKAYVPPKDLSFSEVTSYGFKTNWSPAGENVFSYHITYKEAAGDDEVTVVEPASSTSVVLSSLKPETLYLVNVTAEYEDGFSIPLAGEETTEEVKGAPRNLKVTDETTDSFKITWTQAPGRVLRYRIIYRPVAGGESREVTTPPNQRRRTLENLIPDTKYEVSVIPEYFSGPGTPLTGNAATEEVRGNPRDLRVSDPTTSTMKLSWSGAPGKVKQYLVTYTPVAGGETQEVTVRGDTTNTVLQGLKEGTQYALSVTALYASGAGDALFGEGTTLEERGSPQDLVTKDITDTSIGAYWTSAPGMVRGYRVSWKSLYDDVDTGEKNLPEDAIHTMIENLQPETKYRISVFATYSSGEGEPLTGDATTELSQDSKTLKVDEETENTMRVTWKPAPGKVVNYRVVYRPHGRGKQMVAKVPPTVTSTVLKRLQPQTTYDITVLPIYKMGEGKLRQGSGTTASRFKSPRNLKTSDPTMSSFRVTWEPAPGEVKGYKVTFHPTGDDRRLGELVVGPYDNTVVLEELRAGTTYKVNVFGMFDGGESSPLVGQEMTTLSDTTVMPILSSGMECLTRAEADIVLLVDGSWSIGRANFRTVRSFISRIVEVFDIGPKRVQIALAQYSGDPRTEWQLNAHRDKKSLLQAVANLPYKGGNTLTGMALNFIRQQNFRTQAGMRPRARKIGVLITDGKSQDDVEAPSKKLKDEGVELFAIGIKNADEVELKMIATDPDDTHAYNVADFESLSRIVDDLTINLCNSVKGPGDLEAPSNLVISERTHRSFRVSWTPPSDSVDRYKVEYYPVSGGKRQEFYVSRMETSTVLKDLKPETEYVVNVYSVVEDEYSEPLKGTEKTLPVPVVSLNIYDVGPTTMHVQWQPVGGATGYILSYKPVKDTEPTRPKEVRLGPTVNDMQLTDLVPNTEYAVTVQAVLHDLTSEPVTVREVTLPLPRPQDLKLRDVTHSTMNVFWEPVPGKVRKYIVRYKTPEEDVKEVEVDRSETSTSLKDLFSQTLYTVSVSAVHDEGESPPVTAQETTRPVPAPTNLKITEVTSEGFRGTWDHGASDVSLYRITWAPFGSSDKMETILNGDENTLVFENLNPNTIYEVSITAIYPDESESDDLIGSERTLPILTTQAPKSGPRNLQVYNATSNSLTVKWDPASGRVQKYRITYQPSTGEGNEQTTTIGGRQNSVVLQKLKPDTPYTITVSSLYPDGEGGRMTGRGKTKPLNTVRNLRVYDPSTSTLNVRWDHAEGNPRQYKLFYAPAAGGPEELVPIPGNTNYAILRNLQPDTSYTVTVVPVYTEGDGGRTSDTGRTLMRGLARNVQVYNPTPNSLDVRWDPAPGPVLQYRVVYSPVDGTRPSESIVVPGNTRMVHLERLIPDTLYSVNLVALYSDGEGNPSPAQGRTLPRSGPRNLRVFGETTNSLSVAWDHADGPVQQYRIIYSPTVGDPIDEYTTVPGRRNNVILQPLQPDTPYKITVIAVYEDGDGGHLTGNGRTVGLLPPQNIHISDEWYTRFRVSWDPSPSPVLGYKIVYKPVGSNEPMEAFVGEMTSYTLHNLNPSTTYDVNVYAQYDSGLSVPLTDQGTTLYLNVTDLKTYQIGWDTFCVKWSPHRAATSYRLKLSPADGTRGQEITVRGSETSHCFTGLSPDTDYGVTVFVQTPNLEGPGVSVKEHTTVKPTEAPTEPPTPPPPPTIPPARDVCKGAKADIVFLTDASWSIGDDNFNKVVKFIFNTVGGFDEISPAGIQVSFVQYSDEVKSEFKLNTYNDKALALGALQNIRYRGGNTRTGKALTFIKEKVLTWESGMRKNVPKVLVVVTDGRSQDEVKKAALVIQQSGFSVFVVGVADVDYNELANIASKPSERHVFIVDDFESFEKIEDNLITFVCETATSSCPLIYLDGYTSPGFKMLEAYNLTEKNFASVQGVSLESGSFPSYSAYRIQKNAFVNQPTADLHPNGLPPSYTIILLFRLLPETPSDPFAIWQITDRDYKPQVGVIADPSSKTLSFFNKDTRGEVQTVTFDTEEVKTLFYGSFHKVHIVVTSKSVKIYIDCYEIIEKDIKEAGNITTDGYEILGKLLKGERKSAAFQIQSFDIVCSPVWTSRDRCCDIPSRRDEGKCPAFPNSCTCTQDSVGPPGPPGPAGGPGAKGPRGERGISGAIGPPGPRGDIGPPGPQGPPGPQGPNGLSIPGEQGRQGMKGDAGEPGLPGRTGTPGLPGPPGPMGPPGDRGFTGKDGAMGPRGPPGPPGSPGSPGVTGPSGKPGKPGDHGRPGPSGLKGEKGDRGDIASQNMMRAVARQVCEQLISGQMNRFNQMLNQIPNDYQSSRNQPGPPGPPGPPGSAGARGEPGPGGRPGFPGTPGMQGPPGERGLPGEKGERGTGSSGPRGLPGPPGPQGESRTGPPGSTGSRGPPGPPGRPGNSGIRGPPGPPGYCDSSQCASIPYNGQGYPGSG
UniProt Q8WYQ5, sequence (Q8WYQ5 whole entry, looked up): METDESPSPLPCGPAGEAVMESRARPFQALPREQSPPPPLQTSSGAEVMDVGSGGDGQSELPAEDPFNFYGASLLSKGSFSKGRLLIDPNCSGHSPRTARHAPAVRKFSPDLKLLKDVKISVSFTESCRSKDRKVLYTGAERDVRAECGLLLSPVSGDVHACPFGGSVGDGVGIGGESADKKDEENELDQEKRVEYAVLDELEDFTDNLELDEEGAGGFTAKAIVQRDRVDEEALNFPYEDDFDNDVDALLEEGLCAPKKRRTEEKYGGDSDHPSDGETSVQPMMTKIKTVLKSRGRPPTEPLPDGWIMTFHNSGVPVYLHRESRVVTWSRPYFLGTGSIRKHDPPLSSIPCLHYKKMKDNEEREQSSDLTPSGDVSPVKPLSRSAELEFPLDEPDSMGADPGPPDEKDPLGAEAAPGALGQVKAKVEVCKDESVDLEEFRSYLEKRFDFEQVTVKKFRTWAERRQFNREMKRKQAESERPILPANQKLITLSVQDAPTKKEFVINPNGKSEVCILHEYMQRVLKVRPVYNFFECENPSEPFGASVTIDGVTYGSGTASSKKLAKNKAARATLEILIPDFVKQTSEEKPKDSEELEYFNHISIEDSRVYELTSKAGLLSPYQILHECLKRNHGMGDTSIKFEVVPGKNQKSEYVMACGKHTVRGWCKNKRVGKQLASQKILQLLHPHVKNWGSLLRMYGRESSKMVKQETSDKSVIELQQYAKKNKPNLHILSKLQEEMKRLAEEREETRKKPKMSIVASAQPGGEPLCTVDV
UniProt Q9Y6M4, sequence (Q9Y6M4 whole entry, looked up): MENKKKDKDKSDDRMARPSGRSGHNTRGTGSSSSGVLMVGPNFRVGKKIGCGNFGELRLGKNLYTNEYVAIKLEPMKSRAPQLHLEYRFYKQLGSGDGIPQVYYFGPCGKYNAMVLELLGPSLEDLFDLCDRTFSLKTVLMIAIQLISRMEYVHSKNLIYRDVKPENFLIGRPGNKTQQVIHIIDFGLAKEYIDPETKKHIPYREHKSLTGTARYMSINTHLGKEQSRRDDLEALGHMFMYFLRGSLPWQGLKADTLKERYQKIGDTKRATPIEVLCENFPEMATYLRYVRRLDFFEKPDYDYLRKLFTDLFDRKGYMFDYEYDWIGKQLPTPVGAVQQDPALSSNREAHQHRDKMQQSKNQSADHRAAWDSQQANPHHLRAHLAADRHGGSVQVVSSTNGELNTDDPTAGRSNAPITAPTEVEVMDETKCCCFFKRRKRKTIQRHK
UniProt Q6ZPD9, sequence (Q6ZPD9 whole entry, looked up): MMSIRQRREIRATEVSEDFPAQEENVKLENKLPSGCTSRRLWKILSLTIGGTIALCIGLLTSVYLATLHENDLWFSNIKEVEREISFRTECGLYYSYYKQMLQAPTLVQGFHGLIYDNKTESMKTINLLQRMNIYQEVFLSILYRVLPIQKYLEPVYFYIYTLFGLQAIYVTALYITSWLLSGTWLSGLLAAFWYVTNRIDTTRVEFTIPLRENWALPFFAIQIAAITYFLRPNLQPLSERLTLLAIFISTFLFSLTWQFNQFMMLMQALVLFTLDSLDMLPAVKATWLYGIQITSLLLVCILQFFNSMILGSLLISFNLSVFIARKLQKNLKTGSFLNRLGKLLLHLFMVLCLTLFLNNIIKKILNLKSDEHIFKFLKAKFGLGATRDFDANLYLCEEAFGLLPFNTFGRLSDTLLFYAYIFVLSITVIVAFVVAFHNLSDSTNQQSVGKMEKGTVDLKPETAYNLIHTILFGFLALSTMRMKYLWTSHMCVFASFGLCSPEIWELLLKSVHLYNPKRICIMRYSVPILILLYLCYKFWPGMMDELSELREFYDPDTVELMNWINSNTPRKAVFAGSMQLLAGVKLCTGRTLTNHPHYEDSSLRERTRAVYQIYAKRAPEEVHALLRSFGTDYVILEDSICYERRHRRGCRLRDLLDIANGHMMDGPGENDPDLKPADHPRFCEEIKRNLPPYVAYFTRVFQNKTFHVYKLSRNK

| Target | log2 fold change (vemurafenib) | log2 fold change [1] | log2 fold change (barasertib) | log2 fold change [2] | log2 fold change (volasertib) | log2 fold change [3] | log2 fold change [4] | log2 fold change [5] | log2 fold change (saracatinib) | log2 fold change (sotrastaurin) |
| --- | --- | --- | --- | --- | --- | --- | --- | --- | --- | --- |
| DPM1 (UniProt O60762) | 0.055 | 0.004 | -0.021 | 0.039 | 0.001 | -0.012 | -0.013 | -0.058 | 0.036 | 0.028 |
| CSNK1D (UniProt P48730) | -0.04 | -0.044 | -0.092 |  | -0.191 | 0.025 |  | 0.255 | -0.039 | 0.058 |
| CSNK1G3 (UniProt Q9Y6M4) | -0.004 | -0.053 | -0.028 |  | 0.002 | 0.039 | -0.095 | 0.065 | 0.043 | 0.035 |
| COX20 isoform 2 (UniProt Q5RI15) | 0.011 | -0.011 | -0.329 | 0.144 | 0.021 | -0.015 | 0.623 (active) | -0.232 | -0.015 | 0.001 |
| DNAH5 (UniProt Q8TE73) | 0.007 | 0.074 | 0.006 |  | 0.02 | -0.035 | -0.481 (active) | 0.122 | 0.007 |  |
| CTNNBL1 (UniProt Q8WYA6) | 0.004 | 0.016 | 0.005 | -0.042 | -0.041 | -0.16 | -0.013 | -0.091 | 0.023 | 0.015 |
| DOCK10 (UniProt Q96BY6) | 0.095 | -0.008 | -0.054 | 0.085 | 0.027 | 0.043 | -0.747 (active) | 0.387 | 0.001 | 0.007 |
| CUX1 isoform 2 (UniProt Q13948) | 0.013 | 0.084 |  | -0.087 | -0.001 | 0.019 | 0.06 | -0.34 | -0.054 | 0.081 |
| DPY19L3 (UniProt Q6ZPD9) | 0.258 | 0.05 | 0.071 | 0.043 | -0.007 |  |  |  |  | 0.051 |
| COTL1 (UniProt Q14019) | -0.002 | -0.017 | -0.068 | 0.019 | 0.02 | 0.027 | 0.37 (active) | -0.076 | -0.019 | -0.045 |
| CXorf38 (UniProt Q8TB03) | 0.017 | -0.015 | -0.024 | 0.038 | 0.013 | -0.027 | -0.059 | 0.04 | 0.105 | 0.018 |
| CLASP2 (UniProt O75122) | 0.241 | 0.072 | -0.015 | 0.021 | -0.052 | -0.098 | -0.077 | 0.073 |  | 0.18 |
| DMAC2L (UniProt Q99766) | 0.002 | 0.026 | 0.065 | 0.075 | -0.028 | 0.021 | -0.017 | 0.053 | 0.058 | -0.012 |
| DNM2 (UniProt P50570) | 0.002 | 0.005 | 0.037 | -0.024 | -0.043 | 0.029 | -0.012 | 0.013 | 0.016 | 0.001 |
| CNTN4 (UniProt Q8IWV2) | 0.237 | 0.12 | 0.03 | 0.295 | 0.024 | -0.326 | -0.474 | 0.128 |  | -0.076 |
| DGCR8 (UniProt Q8WYQ5) | -0.022 | 0.031 | 0.062 | -0.046 | -0.021 | 0.015 | -0.052 | 0.066 | 0.042 | 0.04 |
| DLGAP5 (UniProt Q15398) | 0.01 | 0.009 | 0.007 | -0.018 | -0.013 | 0 | -0.024 | 0.019 | 0.013 | -0.004 |

| Target | log2 fold change (vemurafenib) | log2 fold change [1] | log2 fold change (barasertib) | log2 fold change [2] | log2 fold change (volasertib) | log2 fold change [3] | log2 fold change [4] | log2 fold change [5] | log2 fold change (saracatinib) | log2 fold change (sotrastaurin) |
| --- | --- | --- | --- | --- | --- | --- | --- | --- | --- | --- |
| DAPK1 isoform 3 (UniProt P53355) | 0.047 | -0.203 |  |  | -0.138 | 0.022 | 0.138 | -0.04 | 0.022 | -0.039 |
| CPLX1 (UniProt O14810) | 0.034 | 0.057 |  | -0.026 | 0.029 | -0.074 |  |  | 0.893 (active) |  |
| CHFR (UniProt Q96EP1) | -0.252 | 0.063 |  | -0.013 | 0.043 | 0.052 |  |  | 0.052 | 0.033 |
| DNA2 (UniProt P51530) | -0.094 |  |  | -0.053 |  | 0.051 | 0.03 | 0.022 | 0.008 | 0.073 |
| CORO7 (UniProt P57737) | -0.143 |  |  | 0.089 |  | -0.025 | 0.321 | 0.165 | 0.166 | 0.137 |
| COPS9 (UniProt Q8WXC6) |  | -0.075 |  |  | 0.062 | -0.197 |  |  |  |  |
| DESI2 (UniProt Q9BSY9) | 0.064 |  |  | 0.089 |  |  | 0.116 | -0.113 |  |  |
| DDR1 isoform 5 (UniProt Q08345) |  |  | 0.169 | 0.064 |  | 0.013 | 0.043 | -0.479 (active) | -0.142 | -0.019 |
| CNNM2 (UniProt Q9H8M5) | 0.025 | 0.024 |  | 0 | -0.043 | -0.091 | -0.059 | 0.036 | -0.039 | 0.091 |
| DHX32 (UniProt Q7L7V1) | 0.173 |  |  | -0.026 |  | -0.106 | 0.137 | 0.003 |  | -0.011 |
| DHRS13 (UniProt Q6UX07) |  | 0.291 | 0.236 |  | -0.274 | 0.077 |  |  | -0.031 | 0.095 |
| CLIP1, A0A3B3ITA2 | -0.026 |  |  |  |  | -0.015 | -0.515 | 0.634 (active) |  | -0.021 |
| DDAH1 (UniProt O94760) | 0.054 | 0.071 |  | 0.04 | 0.068 | 0.061 | -0.068 | -0.051 | -0.308 (active) | -0.022 |
| DALRD3 (UniProt Q5D0E6) | -0.033 | -0.025 |  | -0.095 | -0.041 |  | 0.003 | 0.144 |  |  |
| DLGAP5 isoform 3 (UniProt Q15398) |  |  | 0.281 |  |  |  | -0.165 | -0.03 | 0.165 |  |
| COL12A1 (UniProt Q99715) | 0.239 | 0.178 |  | 0.194 | -0.139 |  |  |  | 0.063 | -0.233 |
| COX7B (UniProt P24311) | 0.014 | -0.047 |  | -0.01 | 0.004 | -0.051 | 0.047 | -0.013 | -0.062 | -0.028 |
